Consider 58 compounds from PubChem BioAssay AID1851 (National Center for Advancing Translational Sciences (NCATS), 2009).

Where “and” joins values, the source holds several entries; their conditions need not be identical. Equal entries are not always repeated. About 4,000 (25%) of roughly 16,000 compounds were called active. Another 26% or so got no clear call; they are omitted. These entries were drawn from the full list. Values without a mark were called inactive. The call rests on the fitted dose curve; in most records, active means well fitted curve in the direction sought with a large enough effect; inconclusive means small, poorly fitted or top-dose-only effect, or effect the other way; inactive means no such curve, though single readings can be large or run the other way.
On the % scale 0 is the no-effect control and ±100 the full control effect.

The target of the experiment is Cytochrome P450 2C9 (Homo sapiens) (UniProt P11712). As to the kind of experiment: Cytochrome panel assay with activity outcomes. To be noted: recombinant CYP, pro-luciferin dealkylation, luminescence, p450-cyp2c9; series mostly up to 57.1 µM. The protocol: The P450 gene superfamily is involved in the metabolism and clearance of xenobiotics. This assay used various human CYP P450 isozymes to measure the dealkylation of various pro-luciferin substrates to luciferin. The luciferin is then measured by luminescence after the addition of a luciferase detection reagent. Pro-luciferin substrate concentration in the assay was equal to its KM for its CYP P450 isozyme. Inhibitors and some substrates limit the production of luciferin, and decrease measured luminescence.
Sequence of Cytochrome P450 2C9 (Homo sapiens) (P11712 whole entry, looked up): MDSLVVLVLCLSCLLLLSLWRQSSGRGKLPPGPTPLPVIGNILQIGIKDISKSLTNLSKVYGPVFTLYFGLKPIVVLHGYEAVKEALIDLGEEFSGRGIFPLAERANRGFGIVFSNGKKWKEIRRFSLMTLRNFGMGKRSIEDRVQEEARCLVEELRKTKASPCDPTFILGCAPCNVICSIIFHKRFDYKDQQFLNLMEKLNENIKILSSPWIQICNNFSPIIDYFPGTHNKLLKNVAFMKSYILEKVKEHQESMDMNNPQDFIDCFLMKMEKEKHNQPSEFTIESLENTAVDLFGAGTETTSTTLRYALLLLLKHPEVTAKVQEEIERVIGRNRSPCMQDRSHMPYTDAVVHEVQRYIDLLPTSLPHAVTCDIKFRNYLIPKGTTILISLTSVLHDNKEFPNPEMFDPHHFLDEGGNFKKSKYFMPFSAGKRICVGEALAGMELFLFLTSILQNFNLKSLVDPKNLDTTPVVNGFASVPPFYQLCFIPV
NCGC Assay Protocol Summary:
1, Reagent, 2 uL, Isozyme and Pro-Luciferin
2, Library compounds, 23 nl, 40 uM to 0.24 nM dilution series
3, Controls, 23 nl, Isozyme specific inhibitor
4, Reagent, 2 uL, NADPH regeneration solution
5, Incubation time, 60 min, Isozyme specific temperature
6, Reagent, 4ul, Detection reagent
7, Incubation time, 20 min, Isozyme specific temperature
8, Detection, 1 sec, ViewLux luminescent read
The luciferase-based P450-GloTM Screening Systems were obtained from Promega (Madison, WI) for CYP 1A2 (V9770), CYP 2C9 (V9790), CYP2 C19 (V9880), CYP 2D6 (V9890), and CYP 3A4 Luciferin-PPXE (V9910) and were adapted for 1,536-well microplates and an automated protocol. The control compounds furafylline for 1A2 (F124), sulfaphenazole for CYP 2C9 (S0758), ketoconazole for CYP 2C19 (K1003), quinidine for 2D6 (Q3625), and ketoconazole for 3A4 (K1003) were purchased from Sigma Aldrich (St. Louis, MO). Recombinant P450 enzymes were obtained from baculovirus constructs expressed in insect cells (BD/Gentest).
Medium-binding white solid Kalypsys plates used. Mixtures kept on ice. 1A2: 10 nM 1A2, 100 uM Luc-ME, 100 mM KPO4; 2C9: 10 nM 2C9, 100 uM Luc-H, 25 mM KPO4; 2C19: 5 nM 2C19, 10 uM Luc-H EGE, 50 mM KPO4; 2D6: 5 nM 2D6, 30 uM Luc-ME EGE, 100 mM KPO4; 3A4: 10 nM, 25 uM Luc-PPXE. All amounts are reflected in their final concentration, working concentration is 2x.
NADPH regeneration solution: 1.3 mM NADP+, 3.3 mM glucose-6-phosphate, 3.3 mM MgCl2, 0.4 U/mL glucose-6-phosphate dehydrogenase for all isozymes, 200 mM KPO4 for 3A4. Mixture prepared at RT but kept on ice during automated run.
RT incubation in auxilliary plate hotel for 1A2, 2D6, and 3A4; 37C for 2C9 and 2C19.
Keywords: P450, CYP1A2, CYP2C19, CYP2C9, CYP2D6, CYP3A4, Luciferase, MLSMR, MLSCN, NIH Roadmap, qHTS, NCGC
For the compound `CN(C)c1ncc2nc(-c3ccccc3)c(=O)n(C)c2n1`, the AC50 (as a rule, the concentration giving half of the maximal activity seen) was 10 µM (active).

Consider `Cc1ccccc1-c1cncnc1Nc1ccc(F)cc1`, for which the activity, negative = inhibition is -14.2% [at 2.29 µM].

As to `O=C1c2cccnc2C(O)N1C1CCCCC1` (stereo not drawn), the AC50 entry was “inactive”.

On to `Cn1c(CN2CCCCC2)nc2cc(NC(=O)c3ccc(Cl)cc3)ccc21`, for which the AC50 result is “inactive”.

Regarding `COc1ccc(NC(=O)/C(=C\c2cc(OC)c(OC)cc2[N+](=O)[O-])NC(=O)c2ccccc2)cc1`, the AC50 was 7.94 µM (active).

Regarding `CCN(CC)C(=S)SSC(=S)N(CC)CC`, the AC50 is 2.51 µM (active) and 398 nM (active).

On to `CO[C@H]1COC(=O)CCC[C@H](C)[C@@H](OC)COC(=O)C/C=C\[C@@H]1C`, for which the activity, negative = inhibition was 14.4% [at 11.4 µM].

On to `COc1cccc(-c2nc(NCCNC(C)=O)c3ccccc3n2)c1`, for which the activity, negative = inhibition is 22.4% [at 2.29 µM].

Turning to `CCCCN(C)CCCNC(=O)CCn1nc(-c2ccccc2)ccc1=O`, the AC50 result was “inactive”.

For the compound `N#Cc1ccc(C2=NC(C(F)(F)F)(C(F)(F)F)c3c(n(Cc4ccco4)c(=O)[nH]c3=O)N2)cc1`, the AC50 is 0.398 µM (active).

Turning to `Cc1noc(C)c1-c1nc(N(C)C)c2ccccc2n1`, the activity, negative = inhibition is 27.2% [at 2.29 µM].

With `CC(C)(C)c1ccc(CN(Cc2ccco2)Cc2nnnn2C2CCCC2)cc1`, the AC50 is 3.55 µM (active).

For the compound `CC(C)CCNC(=O)C12CN(Cc3ccccc3)CC1C(c1cccc([N+](=O)[O-])c1)=NO2` (stereo not drawn), the AC50 was 5.62 µM (active).

For the compound `CNC(=S)Nc1ccc2nc(C)c(C)nc2c1`, the AC50 result is “inactive”.

Take `COc1ccc(-c2cc(C(F)(F)F)nc(NC3CCCC3)n2)cc1OC`: the concentration at half-maximal activity (AC50) is 7.94 µM (active).

With `c1ccc(Nc2ncncc2-c2ccoc2)cc1`, the activity, negative = inhibition is 4.61% [at 2.29 µM].

Take `CN(C(=O)CCCOc1ccc2[nH]c(=O)ccc2c1)C1CCCCC1`: the AC50 entry is “inactive”.

`COc1cc(OC)c2c(c1Cl)O[C@@]1(C2=O)[C@H](C)CC(=O)C[C@@H]1OC`: the AC50 result is “inactive”.

On to `COc1ccc2[nH]cc(CCNc3nc(-c4ccccc4CN(C)C)nc4ccccc34)c2c1`, for which the activity, negative = inhibition is 10.1% [at 2.29 µM].

For `C/C=C\C[C@H](C)[C@H](O)[C@H]1C(=O)N[C@@H](CC)C(=O)N(C)CC(=O)N(C)[C@@H](CC(C)C)C(=O)N[C@@H](C(C)C)C(=O)N(C)[C@@H](CC(C)C)C(=O)N[C@@H](C)C(=O)N[C@@H](C)C(=O)N(C)[C@@H](CC(C)C)C(=O)N(C)[C@@H](CC(C)C)C(=O)N(C)[C@@H](C(C)C)C(=O)N1C`, the AC50 entry is “inactive”.

On to `O=C1C(O)=C(O)C(=O)C(O)=C1O`, for which the AC50 result is “inactive”.

As to `Cc1cnc(CNc2ncncc2-c2ccccc2Cl)cn1`, the activity, negative = inhibition was 28.2% [at 2.29 µM].

In the case of `CCOC(=O)c1nc(N)sc1C(=O)OCC`, the AC50 entry is “inactive”.

Regarding `CN1CCN(c2nc3cc(C(F)(F)F)ccc3n3cccc23)CC1`, the AC50 entry is “inactive”.

As to `Cc1noc(C)c1C(=O)N1CCC2(CCN(C(=O)Nc3ccccc3)CC2)CC1`, the AC50 result was “inactive”.

As to `COc1ccc(-n2c(CNC(=O)c3cc(OC)c(OC)c(OC)c3)n[nH]c2=S)cc1`, the AC50 entry is “inactive”.

Consider `CO[C@]1(NC(=O)Cc2cccs2)C(=O)N2C(C(=O)O)=C(COC(N)=O)CS[C@H]21`, for which the AC50 entry is “inactive”.

`O=C(C1CCC(=O)N1Cc1ccccc1Cl)N1CCN(c2cccc(Cl)c2)CC1` (stereo not drawn): the concentration at half-maximal activity (AC50) is 15.8 µM (active).

On to `O=C(Nc1ccccc1)N1CCCC2(CCN(C(=O)c3csnn3)CC2)C1`, for which the AC50 entry is “inactive”.

Regarding `Clc1ccccc1NN(Cc1ccccn1)c1ccccc1Cl`, the activity, negative = inhibition is -64.2% [at 11.4 µM].

Regarding `CC(C)=CCC/C(C)=C/CO/N=C1/C[C@@H](O)[C@@H](O)[C@@H]2[C@@H]3C(=O)N(C4CCCCC4)C(=O)[C@H]3CC[C@@H]12`, the activity, negative = inhibition was -8.91% [at 11.4 µM].

On to `N#Cc1ccccc1NC(=O)Nc1cccs1`, for which the AC50 entry is “inactive”.

As for `O=C(Cc1ccccc1)NCCSCc1ccc(Cl)cc1`, the AC50 was 3.98 µM (active).

Consider `C/C(=C\C(=O)c1ccc(Br)cc1)NCc1ccc2c(c1)OCO2`, for which the AC50 is 11.2 µM (active).

Regarding `CCOc1ccc(OCc2ccc(C(=O)N3CCc4ccccc4C3)o2)cc1`, the AC50 was 5.01 µM (active).

As for `CC1=C(C(=O)OCc2ccccc2)C(c2ccc(Cl)cc2)NC(=O)N1CCCCCC(=O)O` (stereo not drawn), the AC50 is 12.6 µM (active).

For `CCN1C(=O)C=CC1=O`, the AC50 result is “inactive”.

As for `COCCCNC(=O)C(=O)N/N=C/c1ccc(OCC(=O)Nc2cccc(Cl)c2C)c(OC)c1`, the AC50 entry is “inactive”.

With `CCOC(=O)C(=CNCC(=O)O)C(=O)OCC`, the AC50 entry was “inactive”.

For the compound `O=C(c1ccccc1)c1ccc(OCC(O)CN2CCN(Cc3ccccc3)CC2)cc1` (stereo not drawn), the half-maximal activity concentration (AC50) was 12.6 µM (active).

Turning to `CC(=O)N1CCC2(CC1)CCN(c1ccccn1)CC2`, the AC50 result was “inactive”.

As to `Cc1noc(NS(=O)(=O)c2ccc(N)cc2)c1C`, the activity, negative = inhibition is 2.14% [at 25.6 µM].

Turning to `CN(C)S(=O)(=O)c1ccc(NC(=O)COC(=O)c2ccccn2)cc1`, the AC50 is 10 µM (active).

`Cc1nc2cncnc2n(Cc2ccccc2)c1=O`: the AC50 was 15.8 µM (active).

Consider `Cc1ccc(S(=O)(=O)N2CCN(C(=O)CN3CCN(C)CC3)C2)cc1`, for which the AC50 result is “inactive”.

`CC(=O)N1CCC2(CC1)CCN(C(=O)Nc1cccc(F)c1)CC2`: the AC50 entry was “inactive”.

For `COc1ccc(C(=O)N/N=C2/SCC(=O)N2Cc2ccc3c(c2)OCO3)cc1OC`, the AC50 was 14.1 µM (active).

Consider `CCN(CC)CCNC(=O)c1cc(Cl)c(N)cc1OC`, for which the AC50 result is “inactive”.

As to `O=C(Nc1cccc(-c2cn3cccnc3n2)c1)c1ccco1`, the AC50 is 12.6 µM (active).

For `O=C(Nc1cnc2ccccc2c1)c1cccc(-n2cnnn2)c1`, the AC50 entry is “inactive”.

For the compound `COc1ncc2ncc(=O)n(CCC#N)c2n1`, the AC50 result is “inactive”.

On to `COc1ccc(C(OCCN2CCC[C@@H](C(=O)O)C2)(c2ccc(OC)cc2)c2ccc(OC)cc2)cc1`, for which the AC50 result was “inactive”.

With `CN(C)c1ncc2nc(CCc3ccccc3)c(=O)n(CCc3ccccc3)c2n1`, the AC50 was 12.6 µM (active).

For `FC(F)(F)c1ccccc1-c1cncnc1NCc1cccnc1`, the activity, negative = inhibition was 6.26% [at 2.29 µM].

For `CCS(=O)(=O)N(C)[C@@H]1c2cc(C#N)ccc2OC(C)(C)[C@H]1O`, the AC50 result was “inactive”.

As for `CCCN(CCC)C(=O)[C@@H](CCC(=O)O)NC(=O)c1ccccc1`, the AC50 result was “inactive”.

Turning to `CC(C)N(CC(=O)O)CC(=O)O`, the activity, negative = inhibition was -8.23% [at 11.4 µM].

Turning to `O=C1CCCC=C1[C@H](O)c1ccc([N+](=O)[O-])cc1`, the activity, negative = inhibition was -18.1% [at 11.4 µM].
